Test results reported in PubChem BioAssay.
The source made the active and inactive calls.

Assays:
[1] = test system: PRMT1 (protein arginine N-methyltransferase 1); assay: PRMT1 binders on small-molecule microarrays, primary screen, biochemical, small-molecule microarray, 635 nm fluorescence (AID 1088); conditions: small-molecule microarray binding, higher = more signal;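 further: binding of Prmt1 protein to compounds spotted on small-molecule microarray slides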
[2] = yeast growth modulation, basal conditions, primary screen, YJM789 clinical isolate, OD600, 24 h (AID 1089);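 further: growth of clinical yeast isolate S. cerevisiae YJM 789 seeded 1000 cells per well; test concentration not given here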; conditions: S. cerevisiae YJM789 growth, higher = more signal, called active from +8 up or from −8 down
[3] = fission yeast growth modulation, primary screen, strain 972, OD600, 24 h, no modulator (AID 1090);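 further: basal condition with compound alone and no growth modifier present; test concentration not given here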; conditions: S. pombe 972 growth, higher = more signal, called active from +8 up or from −8 down
[4] = S. cerevisiae growth modulation with rapamycin, primary screen, strain BY4716, OD600, 96 h (AID 1091); conditions: higher = more signal, called active from +8 up or from −8 down; further: test concentration not given here
[5] = target: Torsin-1A-interacting protein 2 (Homo sapiens) (UniProt Q8NFQ8); assay: LULL1 binders on small-molecule microarray, primary screen, cell lysate, human LULL1 lysate, 635/667 nm fluorescence (AID 1092); conditions: hLULL1 lysate binding, 635 nm fluorescence, higher = more signal;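 further: probe is lysate of COS7 cells overexpressing human LULL1; score merges per-feature 667 nm fluorescence with signal-to-noise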
[6] = E. coli growth modulation, two-sided OD650, primary screen, E. coli filamentation project, strain DRC41, 24 h (AID 1093); conditions: OD650, 24 h, higher = more signal, called active from +8 up or from −8 down;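 further: MC1000 strain lacking acrAB efflux and sulA so SOS filamentation is blocked; test concentration not given here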
[7] = small-molecule microarray binders of probe aLefty2, primary screen, biochemical, biotinylated probe, 635/667 nm fluorescence (AID 1094); conditions: higher = more signal;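 further: score merges spot fluorescence near 667 nm with spot signal-to-noise ratio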
[8] = test system: Noggin (protein binding on small-molecule microarray); assay: Noggin binders on small-molecule microarray, primary screen, biochemical, 635/667 nm fluorescence (AID 1095); conditions: 635 nm fluorescence, higher = more signal;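 further: score merges 667 nm feature fluorescence with signal to noise over triplicate slides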
[9] = target: Neurogenic locus notch homolog protein 3 (Homo sapiens) (UniProt Q9UM47); assay: NOTCH3 binders on small-molecule microarray, primary screen, biochemical, 635/667 nm fluorescence (AID 1096); conditions: NOTCH3 binding, 635 nm fluorescence, higher = more signal
[10] = small-molecule microarray binders of probe aEGFR, primary screen, biochemical, biotinylated probe, 635/667 nm fluorescence (AID 1097); conditions: higher = more signal;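 further: probe is a biotinylated anti-EGFR antibody binding compounds printed on slides; score combines fluorescence near 667 nm and signal to noise of each spot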
[11] = test system: Plasmodium falciparum Sir2 (PF13_0152, Sir2A); assay: pfSir2 binders on small-molecule microarrays, primary screen, biochemical, small-molecule microarray, 635 nm fluorescence (AID 1098); conditions: small-molecule microarray binding, fluorescence 635 nm; higher = more signal;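 further: score merges spot fluorescence intensity with its signal-to-noise ratio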
[12] = small-molecule microarray binders of probe aDKK1, primary screen, biochemical, biotinylated probe, 635/667 nm fluorescence (AID 1099); conditions: higher = more signal;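 further: score merges 667nm spot fluorescence with signal to noise across triplicate slides; reference of the scale not given here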
[13] = small-molecule microarray binders of probe aCHRDL2, primary screen, biochemical, biotinylated probe, 635/667 nm fluorescence (AID 1100); conditions: higher = more signal
[14] = splicing luciferase reporter signal modulators, primary screen, spliceosome inhibition project, cell-based, HEK293, splice +/- reporter (AID 1101); conditions: luminescence, 24 h, higher = more signal, called active from +8 up or from −8 down;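 further: HEK293 cells carrying a splicing-competent luciferase reporter gene; test concentration not given here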
[15] = target: Fibroblast growth factor 10 (Homo sapiens) (UniProt O15520); assay: FGF10 binders on small-molecule microarrays, primary screen, biochemical, small-molecule microarray, 635 nm fluorescence (AID 1102); conditions: FGF10 binding, fluorescence 635 nm, higher = more signal
[16] = test system: glycogen synthase kinase-3 (GSK3A per assay name; protocol says GSK3B); assay: GSK3 binders on small-molecule microarrays, primary screen, biochemical, small-molecule microarray, 635 nm fluorescence, GSK3A (AID 1103); conditions: small-molecule microarray binding, fluorescence 635 nm; higher = more signal; further: the record names both GSK3A and GSK3B
[17] = target: Epidermal growth factor receptor (Homo sapiens) (UniProt P00533); assay: EGFR binders on small-molecule microarrays, primary screen, biochemical, small-molecule microarray, 635 nm fluorescence (AID 1104); conditions: EGFR binding, higher = more signal;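 further: score merges 667 nm emission intensity with spot signal to noise over triplicate slides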
[18] = target: Follistatin-related protein 3 (Homo sapiens) (UniProt O95633); assay: FSTL3 binders on small-molecule microarrays, primary screen, biochemical, small-molecule microarray, 635 nm fluorescence (AID 1105); conditions: FSTL3 binding, higher = more signal;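 further: score merges emission near 667 nm and signal to noise per printed spot across three slides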
[19] = target: Dickkopf-related protein 1 (Homo sapiens) (UniProt O94907); assay: DKK1 binders on small-molecule microarrays, primary screen, biochemical, small-molecule microarray, 635 nm fluorescence scan (AID 1106); conditions: DKK1 binding, higher = more signal;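 further: score merges emission near 667 nm with signal to noise over three replicate slides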
[20] = test system: Inhibin beta A chain (activin A); assay: INHBA (activin A) binders on microarrays, primary screen, biochemical, small-molecule microarray, 635 nm fluorescence scan (AID 1107); conditions: small-molecule microarray binding, higher = more signal;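 further: mouse activin A protein probed at 4.33 µg/mL on printed slides; score merges bound-protein fluorescence near 667 nm with spot signal-to-noise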

Sequence of Epidermal growth factor receptor (Homo sapiens) (P00533 whole entry, looked up): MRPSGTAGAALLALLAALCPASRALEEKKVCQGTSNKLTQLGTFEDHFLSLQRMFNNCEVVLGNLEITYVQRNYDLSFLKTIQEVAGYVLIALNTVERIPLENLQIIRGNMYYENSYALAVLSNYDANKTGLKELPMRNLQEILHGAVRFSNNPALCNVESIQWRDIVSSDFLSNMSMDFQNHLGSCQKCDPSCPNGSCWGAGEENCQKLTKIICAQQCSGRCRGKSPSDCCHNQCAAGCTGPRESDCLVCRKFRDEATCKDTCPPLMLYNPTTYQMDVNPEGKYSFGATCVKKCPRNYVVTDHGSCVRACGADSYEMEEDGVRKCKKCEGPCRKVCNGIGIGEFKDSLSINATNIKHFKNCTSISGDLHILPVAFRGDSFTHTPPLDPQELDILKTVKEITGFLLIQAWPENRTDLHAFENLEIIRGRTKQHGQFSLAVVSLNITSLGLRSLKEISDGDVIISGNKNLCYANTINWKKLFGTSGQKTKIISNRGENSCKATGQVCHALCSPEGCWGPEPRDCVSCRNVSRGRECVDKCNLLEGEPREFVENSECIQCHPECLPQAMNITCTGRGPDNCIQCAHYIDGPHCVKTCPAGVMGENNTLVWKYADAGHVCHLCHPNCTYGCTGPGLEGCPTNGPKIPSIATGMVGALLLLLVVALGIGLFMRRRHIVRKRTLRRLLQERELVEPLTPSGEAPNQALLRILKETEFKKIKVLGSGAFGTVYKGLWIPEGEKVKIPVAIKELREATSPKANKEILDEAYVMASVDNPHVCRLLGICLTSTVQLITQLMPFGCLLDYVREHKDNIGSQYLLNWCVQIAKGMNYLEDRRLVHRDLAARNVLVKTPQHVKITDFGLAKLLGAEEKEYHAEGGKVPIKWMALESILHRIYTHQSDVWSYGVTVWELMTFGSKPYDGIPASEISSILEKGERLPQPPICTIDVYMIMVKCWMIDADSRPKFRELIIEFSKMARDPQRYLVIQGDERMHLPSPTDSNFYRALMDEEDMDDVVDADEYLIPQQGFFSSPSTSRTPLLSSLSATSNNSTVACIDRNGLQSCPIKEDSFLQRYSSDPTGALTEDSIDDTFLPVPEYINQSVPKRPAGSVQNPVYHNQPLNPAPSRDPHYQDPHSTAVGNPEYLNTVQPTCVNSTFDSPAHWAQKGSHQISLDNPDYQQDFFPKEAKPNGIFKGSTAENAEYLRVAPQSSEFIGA
Sequence of Fibroblast growth factor 10 (Homo sapiens) (O15520 whole entry, looked up): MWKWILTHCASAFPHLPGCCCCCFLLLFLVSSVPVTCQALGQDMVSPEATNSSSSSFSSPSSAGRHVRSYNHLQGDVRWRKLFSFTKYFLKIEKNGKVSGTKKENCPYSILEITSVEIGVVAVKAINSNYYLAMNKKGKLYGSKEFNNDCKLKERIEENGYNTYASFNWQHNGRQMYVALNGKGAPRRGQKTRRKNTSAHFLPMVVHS
Sequence of Follistatin-related protein 3 (Homo sapiens) (O95633 whole entry, looked up): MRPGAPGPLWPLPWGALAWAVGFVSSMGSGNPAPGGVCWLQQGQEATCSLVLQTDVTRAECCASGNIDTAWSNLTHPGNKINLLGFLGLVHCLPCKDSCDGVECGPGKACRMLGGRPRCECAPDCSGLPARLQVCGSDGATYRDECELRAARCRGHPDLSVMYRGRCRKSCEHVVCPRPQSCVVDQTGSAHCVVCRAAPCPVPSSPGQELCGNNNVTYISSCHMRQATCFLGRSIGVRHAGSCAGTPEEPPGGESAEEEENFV
Sequence of Torsin-1A-interacting protein 2 (Homo sapiens) (Q8NFQ8 whole entry, looked up): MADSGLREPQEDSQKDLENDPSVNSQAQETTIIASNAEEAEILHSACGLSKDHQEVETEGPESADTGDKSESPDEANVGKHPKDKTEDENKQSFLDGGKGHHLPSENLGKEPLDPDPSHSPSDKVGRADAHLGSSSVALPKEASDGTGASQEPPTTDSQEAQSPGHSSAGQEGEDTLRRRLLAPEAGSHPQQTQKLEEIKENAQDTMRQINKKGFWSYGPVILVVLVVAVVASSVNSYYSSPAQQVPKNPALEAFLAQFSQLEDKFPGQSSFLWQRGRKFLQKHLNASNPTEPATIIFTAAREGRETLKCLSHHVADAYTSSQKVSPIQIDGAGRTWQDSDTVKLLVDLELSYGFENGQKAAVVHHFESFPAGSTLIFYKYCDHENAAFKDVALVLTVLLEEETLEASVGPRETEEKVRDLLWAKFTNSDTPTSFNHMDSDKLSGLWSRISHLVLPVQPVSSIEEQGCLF
Sequence of Dickkopf-related protein 1 (Homo sapiens) (O94907 whole entry, looked up): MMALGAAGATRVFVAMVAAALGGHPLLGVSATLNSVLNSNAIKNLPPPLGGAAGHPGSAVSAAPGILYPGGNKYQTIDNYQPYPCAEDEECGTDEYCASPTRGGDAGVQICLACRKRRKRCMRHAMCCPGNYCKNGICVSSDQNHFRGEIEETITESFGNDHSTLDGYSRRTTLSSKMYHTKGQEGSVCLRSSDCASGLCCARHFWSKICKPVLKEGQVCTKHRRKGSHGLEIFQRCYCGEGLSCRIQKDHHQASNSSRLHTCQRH
Sequence of Neurogenic locus notch homolog protein 3 (Homo sapiens) (Q9UM47 whole entry, looked up): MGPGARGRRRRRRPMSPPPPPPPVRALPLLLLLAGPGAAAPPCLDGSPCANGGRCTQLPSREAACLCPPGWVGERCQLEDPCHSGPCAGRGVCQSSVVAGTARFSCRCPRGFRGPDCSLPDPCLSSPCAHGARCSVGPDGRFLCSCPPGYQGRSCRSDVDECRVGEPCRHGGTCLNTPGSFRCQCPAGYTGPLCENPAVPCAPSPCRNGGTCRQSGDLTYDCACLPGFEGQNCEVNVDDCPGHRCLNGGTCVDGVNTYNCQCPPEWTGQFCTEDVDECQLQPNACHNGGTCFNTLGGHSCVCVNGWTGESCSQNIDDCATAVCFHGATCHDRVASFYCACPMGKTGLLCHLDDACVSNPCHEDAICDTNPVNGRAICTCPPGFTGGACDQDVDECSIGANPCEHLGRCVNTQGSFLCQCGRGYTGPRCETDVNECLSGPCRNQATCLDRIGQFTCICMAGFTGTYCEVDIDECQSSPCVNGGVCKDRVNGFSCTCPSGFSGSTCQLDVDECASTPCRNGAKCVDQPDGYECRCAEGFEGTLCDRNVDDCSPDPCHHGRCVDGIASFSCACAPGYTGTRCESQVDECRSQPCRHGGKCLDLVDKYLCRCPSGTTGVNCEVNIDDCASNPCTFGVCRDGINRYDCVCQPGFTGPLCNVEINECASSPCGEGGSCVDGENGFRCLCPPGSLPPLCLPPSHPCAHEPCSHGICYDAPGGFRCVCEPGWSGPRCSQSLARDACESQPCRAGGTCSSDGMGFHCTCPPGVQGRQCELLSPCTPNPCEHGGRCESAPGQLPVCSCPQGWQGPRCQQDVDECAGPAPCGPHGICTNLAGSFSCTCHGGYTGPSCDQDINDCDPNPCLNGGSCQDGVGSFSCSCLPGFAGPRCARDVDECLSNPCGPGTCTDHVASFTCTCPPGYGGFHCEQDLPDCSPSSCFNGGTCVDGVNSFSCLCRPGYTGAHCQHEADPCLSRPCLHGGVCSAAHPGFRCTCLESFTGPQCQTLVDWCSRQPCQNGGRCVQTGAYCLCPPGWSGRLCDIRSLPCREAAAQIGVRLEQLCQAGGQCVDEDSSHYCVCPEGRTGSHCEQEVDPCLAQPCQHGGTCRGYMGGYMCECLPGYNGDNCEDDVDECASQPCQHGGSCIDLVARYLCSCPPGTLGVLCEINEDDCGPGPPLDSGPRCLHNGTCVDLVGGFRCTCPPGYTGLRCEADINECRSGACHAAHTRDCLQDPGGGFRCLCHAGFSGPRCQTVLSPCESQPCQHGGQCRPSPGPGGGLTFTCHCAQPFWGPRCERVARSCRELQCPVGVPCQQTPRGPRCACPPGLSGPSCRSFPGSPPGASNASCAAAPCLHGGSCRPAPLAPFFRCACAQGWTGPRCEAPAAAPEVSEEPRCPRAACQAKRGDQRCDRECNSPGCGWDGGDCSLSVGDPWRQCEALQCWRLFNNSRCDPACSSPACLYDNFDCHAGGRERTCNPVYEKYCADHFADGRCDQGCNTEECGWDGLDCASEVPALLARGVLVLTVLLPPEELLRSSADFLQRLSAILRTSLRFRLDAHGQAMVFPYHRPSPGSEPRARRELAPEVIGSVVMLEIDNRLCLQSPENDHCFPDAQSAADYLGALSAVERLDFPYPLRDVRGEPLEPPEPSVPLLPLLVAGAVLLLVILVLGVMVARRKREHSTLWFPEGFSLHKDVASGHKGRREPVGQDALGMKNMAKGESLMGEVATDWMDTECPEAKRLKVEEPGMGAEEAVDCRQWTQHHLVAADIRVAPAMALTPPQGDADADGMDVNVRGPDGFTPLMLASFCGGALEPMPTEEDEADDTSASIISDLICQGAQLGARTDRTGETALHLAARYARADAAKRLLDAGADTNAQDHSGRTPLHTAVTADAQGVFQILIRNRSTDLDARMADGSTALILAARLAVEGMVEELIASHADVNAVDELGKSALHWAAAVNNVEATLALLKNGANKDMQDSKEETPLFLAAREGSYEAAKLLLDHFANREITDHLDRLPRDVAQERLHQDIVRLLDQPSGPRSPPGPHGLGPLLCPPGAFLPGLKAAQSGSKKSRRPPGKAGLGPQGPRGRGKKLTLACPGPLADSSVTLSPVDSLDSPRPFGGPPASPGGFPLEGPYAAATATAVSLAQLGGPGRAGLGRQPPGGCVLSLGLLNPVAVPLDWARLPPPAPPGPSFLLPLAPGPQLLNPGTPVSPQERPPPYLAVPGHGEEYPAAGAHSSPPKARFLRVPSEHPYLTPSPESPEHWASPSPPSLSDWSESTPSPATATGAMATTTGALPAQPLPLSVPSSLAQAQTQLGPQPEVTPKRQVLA

Compound	composite z-score [1]	z-score [2]	z-score [3]	z-score [4]	composite z-score [5]	z-score [6]	composite z-score [7]	composite z-score [8]	composite z-score [9]	composite z-score [10]	composite z-score [11]	composite z-score [12]	composite z-score [13]	z-score [14]	composite z-score [15]	composite z-score [16]	composite z-score [17]	composite z-score [18]	composite z-score [19]	composite z-score [20]
[N-]=[N+]=NCc1ccccc1[C@@H]1OC(c2ccc(OCCCO)cc2)=N[C@]1(CCS(=O)(=O)c1ccccc1)C(N)=O	1.56	1.16 (inactive)	-1.17 (inactive)	-0.325 (inactive)	3.51	0.901 (inactive)	0.308	0.888	1.08	0.388	1.32	0.775	1.01	0.25 (inactive)	1.6	1.32	0.588	1.41	1.47	1.3
COCCOC(=O)N1C(=O)[C@@]2(c3ccccc31)[C@H](c1ccc(OCCO)cc1)N1[C@H](c3ccccc3)[C@H](c3ccccc3)OC(=O)[C@H]1[C@@H]2C(=O)N1CCc2cc(OC)c(OC)cc2C1	1.53	1.93 (inactive)	0.856 (inactive)	4.71 (inactive)	3.09	0.0474 (inactive)	0.284	1.12	1.14	0.246	1.53	0.305	0.232	-1.02 (inactive)	1.29	1.3	0.738	1.42	0.476	0.355
COC(=O)[C@@]1(Cc2ccccc2)[C@H]2c3cc(C(=O)N(C)C)n(Cc4ccc(OC)c(OC)c4)c3C[C@H]2CN1C(=O)c1ccccc1	0.42	-0.257 (inactive)	0.836 (inactive)	0.534 (inactive)	3.53	-0.793 (inactive)	0.728	0.0998	1.03	0.426	0.0313	0.905	0.94	-4.08 (inactive)	1.44	0.454	0.568	0.609	-0.833	0.67
COc1cc2c(cc1O)C(c1cccs1)N(Cc1cccc(OC(F)(F)F)c1)CC2 (stereo not given)	1.46	-2.16 (inactive)	-8.15 (active)	-2.63 (inactive)	2.1	-0.878 (inactive)	-0.0785	-0.648	0.108	-0.139	1.77	-0.293	0.154	0.965 (inactive)	-0.153	-0.0228	-0.0017	0.105	-0.183	1.41
CC(=O)NCCCC[C@@H]1NC(=O)[C@H]2C[C@@H](C(=O)NCCCCCNC(=O)CS)[C@@H](c3ccc(O)cc3)N2C1=O	0.524	1.16 (inactive)	0.0772 (inactive)	1.76 (inactive)	1.69	0.358 (inactive)	-0.0727	-0.309	-0.527	-0.171	0.273	0.143	0.762	-0.372 (inactive)	0.157	-0.252	-0.578	-0.84	-0.186	-0.0107
C[N+](C)(C)CCCC[C@@H]1NC(=O)[C@H]2C[C@@H](C(=O)NCCCCCCNC(=O)CS)[C@@H](c3ccc(O)cc3)N2C1=O	-0.27	-0.304 (inactive)	0.481 (inactive)	-0.344 (inactive)	0.908	0.138 (inactive)	-0.17	0.395	-1.06	-0.126	-0.783	-0.0452	0.782	-0.45 (inactive)	-0.347	-1.09	-0.805	-0.884	-0.628	0.507
NC(=O)[C@@]1(Cc2ccccc2)N=C(c2ccc(OCCCO)cc2)O[C@H]1c1ccccc1	0.439	3.21 (inactive)	1.04 (inactive)	-0.0393 (inactive)	2.41	1.95 (inactive)	0.0694	0.0537	-0.0043	-0.0996	0.363	0.963	1.22	-1.26 (inactive)	1.15	-0.327	0.0149	-0.68	-0.348	0.87
[N-]=[N+]=Nc1ccccc1C[C@]1(C(=O)NCC(O)CO)N=C(c2ccc(OCCCO)cc2)O[C@H]1c1ccccc1 (stereo not given in full)	0.909	1.25 (inactive)	0.0558 (inactive)	0.568 (inactive)	2.2	0.291 (inactive)	0.322	-0.5	0.394	-0.0826	0.848	0.603	0.965	-0.29 (inactive)	0.786	0.544	-0.704	-0.107	-0.735	0.537
O=C(CS)NCCCCCNC(=O)[C@H]1C[C@H]2C(=O)NCC(=O)N2[C@H]1c1cccc(OCCO)c1	0.151	-0.881 (inactive)	0.145 (inactive)	-0.336 (inactive)	0.556	0.663 (inactive)	-0.0778	0.262	-0.154	-0.0987	1.59	-0.248	0.504	-0.957 (inactive)	-0.0137	-1.11	-0.538	0.101	0.129	-0.462
CCOC(=O)C1=CC[C@H]2C(=O)N(c3ccccc3)C(=O)[C@@H]12	1.48	0.296 (inactive)	-0.0087 (inactive)	-0.487 (inactive)	3.4	-0.981 (inactive)	0.157	0.436	1.07	0.08	1.67	0.143	0.0364	0.406 (inactive)	1.19	0.571	0.55	1.01	0.56	0.304
